Test results from the supplement of paper PMC12669032.

Columns and labels:
Test in all cases: growth AUC relative to DMSO control (median of replicates) (fraction); higher = more growth (less inhibition), active = hit call of the paper
Conditions in all cases: 20 µM; 24 h;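 active = AUC reduced over 20% with Padj below 0.05 in at least 2 of 3 replicates; inactive = otherwise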
Coprococcus comes = tested on: Coprococcus comes
Method in brief: (§1)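 Starting at OD600 0.05, gut bacterial monocultures in mGAM were grown anaerobically at 37 °C with 20 µM compound (1% DMSO) under pierced gas-permeable seals. OD600 was read every hour for 24 h, and the lowest OD of each curve was set to 0. Area under the growth curve was normalised to the plate median of solvent-only wells, or to row and column medians on the industrial chemical plate, and the median of three biological replicates grown on separate days is given.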

Escherichia coli ED1a = tested on: Escherichia coli ED1a
Method in brief: as §1

Escherichia coli IAI1 = tested on: Escherichia coli IAI1
Method in brief: as §1

Eubacterium rectale = tested on: Eubacterium rectale
Method in brief: as §1

[1] = tested on: Fusobacterium nucleatum subsp. animalis
Method in brief: as §1

Lactobacillus gasseri = tested on: Lactobacillus gasseri
Method in brief: as §1

Lactobacillus paracasei = tested on: Lactobacillus paracasei
Method in brief: as §1

Odoribacter splanchnicus = tested on: Odoribacter splanchnicus
Method in brief: as §1

[2] = tested on: Parabacteroides distasonis
Method in brief: as §1

Parabacteroides merdae = tested on: Parabacteroides merdae
Method in brief: as §1

Measured: growth AUC

CC/C(=N\OC/C=C/Cl)C1=C(O)CC(C2CCOCC2)CC1=O (stereo not given)
inactive: Coprococcus comes 1.01 | Escherichia coli ED1a 1 | Escherichia coli IAI1 1.03 | Eubacterium rectale 0.996 | [1] 0.983 | Lactobacillus gasseri 0.994 | Lactobacillus paracasei 1.1 | Odoribacter splanchnicus 1.04 | [2] 0.998 | Parabacteroides merdae 1.02

CC(C)Oc1cc(-n2nc(C(C)(C)C)oc2=O)c(Cl)cc1Cl
inactive: Coprococcus comes 1.01 | Escherichia coli ED1a 0.96 | Escherichia coli IAI1 0.993 | Eubacterium rectale 1.04 | [1] 1 | Lactobacillus gasseri 0.803 | Lactobacillus paracasei 1.01 | Odoribacter splanchnicus 0.967 | Parabacteroides merdae 0.96
active: [2] 0.705

N#CC(CCc1ccc(Cl)cc1)(Cn1cncn1)c1ccccc1 (stereo not given)
inactive: Coprococcus comes 0.969 | Escherichia coli ED1a 1.03 | Escherichia coli IAI1 1.02 | Eubacterium rectale 1.07 | [1] 0.942 | Lactobacillus gasseri 0.904 | Lactobacillus paracasei 0.952 | Odoribacter splanchnicus 0.88 | Parabacteroides merdae 0.96
active: [2] 0.57

CN(C)C(CSC(N)=O)CSC(N)=O.Cl
inactive: Coprococcus comes 1.09 | Escherichia coli ED1a 1.03 | Escherichia coli IAI1 1.04 | Eubacterium rectale 1.54 | [1] 1.15 | Lactobacillus gasseri 0.978 | Lactobacillus paracasei 1.08 | Odoribacter splanchnicus 0.982 | [2] 1.04 | Parabacteroides merdae 1.04

CC(=O)CC(c1ccc(Cl)cc1)c1c(O)c2ccccc2oc1=O (stereo not given)
inactive: Coprococcus comes 0.987 | Escherichia coli ED1a 0.952 | Escherichia coli IAI1 1.02 | Eubacterium rectale 0.881 | [1] 0.929 | Lactobacillus gasseri 1.3 | Lactobacillus paracasei 0.982 | Odoribacter splanchnicus 0.971 | Parabacteroides merdae 0.954
active: [2] 0.787

CNC(=O)ON=C(CSC)C(C)(C)C
inactive: Coprococcus comes 0.968 | Escherichia coli ED1a 1.01 | Escherichia coli IAI1 1 | Eubacterium rectale 0.981 | [1] 1.01 | Lactobacillus gasseri 1.03 | Lactobacillus paracasei 0.985 | Odoribacter splanchnicus 0.983 | [2] 1.02 | Parabacteroides merdae 1.02

CCNc1nc(Cl)nc(NCC)n1
inactive: Coprococcus comes 1.01 | Escherichia coli ED1a 1.05 | Escherichia coli IAI1 1.03 | Eubacterium rectale 0.961 | [1] 0.977 | Lactobacillus gasseri 1.09 | Lactobacillus paracasei 1 | Odoribacter splanchnicus 0.998 | [2] 1.01 | Parabacteroides merdae 1.01

CC(C)Nc1nc(Cl)nc(NC(C)C)n1
inactive: Coprococcus comes 0.958 | Escherichia coli ED1a 1.03 | Escherichia coli IAI1 0.978 | Eubacterium rectale 1.07 | [1] 1.04 | Lactobacillus gasseri 0.983 | Lactobacillus paracasei 1.06 | Odoribacter splanchnicus 0.797 | [2] 1.02 | Parabacteroides merdae 0.968

Clc1cc(Cl)c(Cl)c(Cl)c1
inactive: Coprococcus comes 0.984 | Escherichia coli ED1a 0.961 | Escherichia coli IAI1 0.982 | Eubacterium rectale 1.05 | [1] 0.957 | Lactobacillus gasseri 0.918 | Lactobacillus paracasei 0.949 | Odoribacter splanchnicus 1.08 | [2] 0.953 | Parabacteroides merdae 0.941

ClC1=C(Cl)C2(Cl)[C@H]3[C@@H]4O[C@@H]4[C@H](Cl)[C@H]3C1(Cl)C2(Cl)Cl (single isomer, unassigned; isomer b)
inactive: Coprococcus comes 0.931 | Escherichia coli ED1a 0.995 | Escherichia coli IAI1 0.983 | Eubacterium rectale 0.979 | [1] 0.923 | Lactobacillus gasseri 0.95 | Lactobacillus paracasei 0.501 | Odoribacter splanchnicus 1.07 | [2] 1.03 | Parabacteroides merdae 0.969

CCOC(=O)OC1=C(c2cc(C)ccc2C)C(=O)NC12CCC(OC)CC2 (stereo not given)
inactive: Coprococcus comes 0.998 | Escherichia coli ED1a 1.01 | Escherichia coli IAI1 0.983 | Eubacterium rectale 1.01 | [1] 0.965 | Lactobacillus gasseri 0.993 | Lactobacillus paracasei 0.992 | Odoribacter splanchnicus 0.969 | [2] 0.981 | Parabacteroides merdae 1.03

Clc1ccc(Cl)c(Cl)c1Cl
inactive: Coprococcus comes 0.989 | Escherichia coli ED1a 0.973 | Escherichia coli IAI1 0.981 | Eubacterium rectale 0.968 | [1] 1.03 | Lactobacillus gasseri 0.945 | Lactobacillus paracasei 1.11 | Odoribacter splanchnicus 0.973 | [2] 0.981 | Parabacteroides merdae 0.999

Cc1cc(C)nc(NC(=O)NS(=O)(=O)c2ccccc2C(=O)OC2COC2)n1
inactive: Coprococcus comes 0.97 | Escherichia coli ED1a 0.986 | Escherichia coli IAI1 0.983 | Eubacterium rectale 1.07 | [1] 1.02 | Lactobacillus gasseri 0.884 | Lactobacillus paracasei 1.08 | Odoribacter splanchnicus 1.01 | [2] 1.02 | Parabacteroides merdae 0.997

Nc1c(Cl)cc([N+](=O)[O-])cc1Cl
inactive: Coprococcus comes 1.01 | Escherichia coli ED1a 0.951 | Escherichia coli IAI1 0.962 | Eubacterium rectale 1.08 | [1] 0.898 | Lactobacillus gasseri 0.923 | Lactobacillus paracasei 1.1 | Odoribacter splanchnicus 1.03 | [2] 0.933 | Parabacteroides merdae 0.93

CNC(=O)Oc1cc(C)c(S(C)(=O)=O)c(C)c1
inactive: Coprococcus comes 0.98 | Escherichia coli ED1a 0.981 | Escherichia coli IAI1 0.963 | Eubacterium rectale 0.971 | [1] 1.05 | Lactobacillus gasseri 0.999 | Lactobacillus paracasei 1.02 | Odoribacter splanchnicus 1.01 | [2] 1.05 | Parabacteroides merdae 1.02

CCCN(CCC)N=O
inactive: Coprococcus comes 1.02 | Escherichia coli ED1a 1.03 | Escherichia coli IAI1 1 | Eubacterium rectale 0.979 | [1] 0.989 | Lactobacillus gasseri 0.956 | Lactobacillus paracasei 0.984 | Odoribacter splanchnicus 1.06 | [2] 1.11 | Parabacteroides merdae 1.03

COc1cc(OC)nc(NC(=O)NS(=O)(=O)c2ncccc2C(F)(F)F)n1
inactive: Coprococcus comes 1.02 | Escherichia coli ED1a 0.985 | Escherichia coli IAI1 0.998 | Eubacterium rectale 1.09 | [1] 1.04 | Lactobacillus gasseri 1.02 | Lactobacillus paracasei 0.986 | Odoribacter splanchnicus 1.09 | [2] 1.05 | Parabacteroides merdae 1.04

COP(=O)(NC(C)=O)SC (stereo not given)
inactive: Coprococcus comes 0.979 | Escherichia coli ED1a 1.01 | Escherichia coli IAI1 0.993 | Eubacterium rectale 0.921 | [1] 0.99 | Lactobacillus gasseri 1.1 | Lactobacillus paracasei 1.02 | Odoribacter splanchnicus 0.999 | [2] 1.06 | Parabacteroides merdae 1.01
